About 7,900 targets were measured; listed, in parts, are those with a hit and a random draw of the rest. About 0.6% of all pairs of compound and target were hits. A number with no mark means an inactive call.
Legend:
Assay in all cases: log2 fold change, soluble protein after heating vs DMSO (PISA); higher = thermal stabilisation; K562 cells, 10 uM, 30 min; active = over 0.2 and 3.5 SD of the protein, either way, in both replicates (recomputed)
[1] = compound: NC(=O)Nc1cc(-c2cccc(F)c2)sc1C(=O)N[C@H]1CCCNC1
Outline: (§1)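 Soluble protein was quantified by TMTpro 16plex LC-MS/MS after channel sums were equalised. It was obtained as the supernatant after 21,000xg for 90 min from pooled aliquots of K562 cells (2×10^6 cells/mL, 10 μM compound, 30 min) heated for 3 min across 48°C-58°C and extracted in PBS with 0.5% NP-40 at 4°C. Thermal stability values are relative to control samples and come from duplicates. They are given as log2 fold changes.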

[2] = compound: NC(=O)c1cnc(N[C@@H]2CCCC[C@@H]2N)nc1Nc1cccc(-n2nccn2)c1
Outline: as §1

[3] = compound: NC1(c2ccc(-c3nc4ccn5c(=O)[nH]nc5c4cc3-c3ccccc3)cc2)CCC1
Outline: as §1

[4] = compound: NCC(=O)Nc1ccc(-n2nc(C(F)(F)F)cc2-c2ccc3c(ccc4ccccc43)c2)cc1
Outline: as §1

[5] = compound: Nc1ccccc1NC(=O)c1ccc(CNC(=O)OCc2cccnc2)cc1 [entinostat]
Outline: as §1

[6] = compound: O=C(CCCCCCC(=O)Nc1ccccc1)NO [vorinostat]
Outline: as §1

[7] = compound: O=C(CCCCCCNC(=O)c1cnc(N(c2ccccc2)c2ccccc2Cl)nc1)NO [citarinostat]
Outline: as §1

[8] = compound: O=C(O)c1ccc2c(c1)nc(Nc1cccc(Cl)c1)c1ccncc12 [silmitasertib]
Outline: as §1

[9] = compound: O=C1NC(=O)C(c2cnc3ccccn23)=C1c1cn2c3c(cc(F)cc13)CN(C(=O)N1CCCCC1)CC2
Outline: as §1

[10] = compound: c1cc(OCCN2CCCCC2)cc(-c2n[nH]c3ccc(-c4nnc[nH]4)cc23)c1
Outline: as §1

[11] = compound: c1cn2cc(-c3ccc4cn[nH]c4c3)nc(Nc3ccc(N4CCOCC4)cc3)c2n1 [entospletinib]
Outline: as §1

UniProt Q9UI12, sequence (Q9UI12 whole entry, looked up): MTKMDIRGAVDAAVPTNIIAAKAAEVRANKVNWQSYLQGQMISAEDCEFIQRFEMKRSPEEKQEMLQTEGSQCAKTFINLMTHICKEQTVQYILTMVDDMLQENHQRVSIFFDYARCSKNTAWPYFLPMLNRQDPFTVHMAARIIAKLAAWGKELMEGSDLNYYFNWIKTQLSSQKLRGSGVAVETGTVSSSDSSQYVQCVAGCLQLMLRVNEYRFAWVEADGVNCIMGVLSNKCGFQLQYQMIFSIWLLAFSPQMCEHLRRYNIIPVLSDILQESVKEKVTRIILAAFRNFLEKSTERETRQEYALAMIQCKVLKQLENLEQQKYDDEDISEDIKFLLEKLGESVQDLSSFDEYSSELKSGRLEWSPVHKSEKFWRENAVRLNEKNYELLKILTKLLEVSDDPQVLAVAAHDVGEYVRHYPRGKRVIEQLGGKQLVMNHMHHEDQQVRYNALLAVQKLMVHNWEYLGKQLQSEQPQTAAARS
UniProt P11766, sequence (P11766 whole entry, looked up): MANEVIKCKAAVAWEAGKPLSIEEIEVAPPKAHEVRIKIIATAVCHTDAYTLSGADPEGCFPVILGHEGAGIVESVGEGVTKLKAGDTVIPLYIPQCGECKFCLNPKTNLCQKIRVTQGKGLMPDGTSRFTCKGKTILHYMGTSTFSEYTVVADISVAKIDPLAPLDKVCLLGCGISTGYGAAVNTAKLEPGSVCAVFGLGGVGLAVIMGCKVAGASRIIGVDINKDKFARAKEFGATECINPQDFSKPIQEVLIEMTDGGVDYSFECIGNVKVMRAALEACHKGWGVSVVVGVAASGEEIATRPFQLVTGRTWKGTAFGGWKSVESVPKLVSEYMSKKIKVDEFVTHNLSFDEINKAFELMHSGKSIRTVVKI
UniProt O14965, sequence (O14965 whole entry, looked up): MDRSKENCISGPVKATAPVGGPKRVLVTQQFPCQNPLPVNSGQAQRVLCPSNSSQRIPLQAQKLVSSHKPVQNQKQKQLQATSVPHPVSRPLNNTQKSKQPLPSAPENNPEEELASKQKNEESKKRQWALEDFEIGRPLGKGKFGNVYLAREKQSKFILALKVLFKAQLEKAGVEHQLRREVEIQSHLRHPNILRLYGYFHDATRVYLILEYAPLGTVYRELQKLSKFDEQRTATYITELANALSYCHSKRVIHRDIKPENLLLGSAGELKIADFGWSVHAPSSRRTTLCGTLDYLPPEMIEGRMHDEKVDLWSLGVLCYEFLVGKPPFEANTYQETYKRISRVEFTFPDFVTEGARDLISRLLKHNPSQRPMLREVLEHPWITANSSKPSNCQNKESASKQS
UniProt Q92560, sequence (Q92560 whole entry, looked up): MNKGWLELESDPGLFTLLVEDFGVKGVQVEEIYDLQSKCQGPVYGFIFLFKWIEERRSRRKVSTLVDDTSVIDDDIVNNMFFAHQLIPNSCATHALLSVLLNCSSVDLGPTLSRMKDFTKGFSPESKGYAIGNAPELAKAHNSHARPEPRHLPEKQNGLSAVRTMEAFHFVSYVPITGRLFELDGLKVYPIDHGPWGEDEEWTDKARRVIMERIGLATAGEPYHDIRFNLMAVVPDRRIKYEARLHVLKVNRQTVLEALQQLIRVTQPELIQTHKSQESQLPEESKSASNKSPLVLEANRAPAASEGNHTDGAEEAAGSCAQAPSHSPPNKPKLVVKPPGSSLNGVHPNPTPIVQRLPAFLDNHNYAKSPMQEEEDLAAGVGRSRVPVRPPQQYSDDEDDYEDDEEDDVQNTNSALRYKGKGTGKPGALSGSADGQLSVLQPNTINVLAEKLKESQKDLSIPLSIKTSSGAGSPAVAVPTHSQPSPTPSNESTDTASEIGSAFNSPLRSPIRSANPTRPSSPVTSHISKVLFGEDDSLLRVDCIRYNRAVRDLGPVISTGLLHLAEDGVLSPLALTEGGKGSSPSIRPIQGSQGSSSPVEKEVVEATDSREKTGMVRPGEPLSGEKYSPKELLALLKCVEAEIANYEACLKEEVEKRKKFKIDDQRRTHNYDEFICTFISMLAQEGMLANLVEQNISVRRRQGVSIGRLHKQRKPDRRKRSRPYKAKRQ
UniProt P02749, sequence (P02749 whole entry, looked up): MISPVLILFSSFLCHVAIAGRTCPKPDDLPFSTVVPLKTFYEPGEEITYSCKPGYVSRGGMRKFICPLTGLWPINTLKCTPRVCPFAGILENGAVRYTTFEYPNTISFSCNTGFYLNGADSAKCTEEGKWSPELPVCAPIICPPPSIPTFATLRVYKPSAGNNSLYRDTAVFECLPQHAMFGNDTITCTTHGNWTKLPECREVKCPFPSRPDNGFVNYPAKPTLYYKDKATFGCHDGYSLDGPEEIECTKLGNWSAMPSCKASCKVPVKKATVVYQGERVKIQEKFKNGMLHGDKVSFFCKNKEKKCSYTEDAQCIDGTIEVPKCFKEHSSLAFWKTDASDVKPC
UniProt Q9UKV3, sequence (Q9UKV3 whole entry, looked up): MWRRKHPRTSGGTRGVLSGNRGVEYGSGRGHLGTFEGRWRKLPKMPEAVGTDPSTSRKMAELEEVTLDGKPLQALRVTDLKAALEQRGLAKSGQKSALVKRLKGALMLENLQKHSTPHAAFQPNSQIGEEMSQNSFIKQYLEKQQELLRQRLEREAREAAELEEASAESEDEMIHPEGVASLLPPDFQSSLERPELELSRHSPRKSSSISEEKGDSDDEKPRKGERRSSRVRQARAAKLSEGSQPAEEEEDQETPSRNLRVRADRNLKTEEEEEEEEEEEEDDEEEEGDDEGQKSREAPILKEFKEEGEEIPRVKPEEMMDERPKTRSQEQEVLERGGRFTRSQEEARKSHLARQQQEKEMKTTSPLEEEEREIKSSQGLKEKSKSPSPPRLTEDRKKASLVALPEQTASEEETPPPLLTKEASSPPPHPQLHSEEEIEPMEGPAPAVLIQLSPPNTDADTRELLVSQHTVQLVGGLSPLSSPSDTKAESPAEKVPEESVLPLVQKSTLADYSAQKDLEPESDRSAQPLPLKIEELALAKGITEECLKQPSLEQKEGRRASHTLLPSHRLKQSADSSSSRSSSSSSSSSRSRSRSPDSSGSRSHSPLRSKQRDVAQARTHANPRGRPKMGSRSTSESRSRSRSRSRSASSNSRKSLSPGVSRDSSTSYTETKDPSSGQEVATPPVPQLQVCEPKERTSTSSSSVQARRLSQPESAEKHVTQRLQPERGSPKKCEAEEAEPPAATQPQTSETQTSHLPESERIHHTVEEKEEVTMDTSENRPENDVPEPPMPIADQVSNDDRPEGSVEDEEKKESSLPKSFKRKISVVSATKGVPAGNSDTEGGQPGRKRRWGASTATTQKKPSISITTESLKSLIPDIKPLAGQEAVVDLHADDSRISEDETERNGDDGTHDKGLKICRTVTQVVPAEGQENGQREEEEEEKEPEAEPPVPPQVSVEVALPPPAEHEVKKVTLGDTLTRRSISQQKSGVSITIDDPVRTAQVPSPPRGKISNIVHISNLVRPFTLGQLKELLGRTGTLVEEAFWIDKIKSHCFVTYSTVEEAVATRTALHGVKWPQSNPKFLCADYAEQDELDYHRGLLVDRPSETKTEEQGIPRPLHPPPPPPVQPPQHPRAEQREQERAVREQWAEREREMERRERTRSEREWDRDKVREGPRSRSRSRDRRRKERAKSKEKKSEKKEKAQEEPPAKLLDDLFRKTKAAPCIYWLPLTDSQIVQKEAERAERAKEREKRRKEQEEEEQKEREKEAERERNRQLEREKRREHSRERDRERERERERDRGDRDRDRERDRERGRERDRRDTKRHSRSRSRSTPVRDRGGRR
UniProt Q9BTE6, sequence (Q9BTE6 whole entry, looked up): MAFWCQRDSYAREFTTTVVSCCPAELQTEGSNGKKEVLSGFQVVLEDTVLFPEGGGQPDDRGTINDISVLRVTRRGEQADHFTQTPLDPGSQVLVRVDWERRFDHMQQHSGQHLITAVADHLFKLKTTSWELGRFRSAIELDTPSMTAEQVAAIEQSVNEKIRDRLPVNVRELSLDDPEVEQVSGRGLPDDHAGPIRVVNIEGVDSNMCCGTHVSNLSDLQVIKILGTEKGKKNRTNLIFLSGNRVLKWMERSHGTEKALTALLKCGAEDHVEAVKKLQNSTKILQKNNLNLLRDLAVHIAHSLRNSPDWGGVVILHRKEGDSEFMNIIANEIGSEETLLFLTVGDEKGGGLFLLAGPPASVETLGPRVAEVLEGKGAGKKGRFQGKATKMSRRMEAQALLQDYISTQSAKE
UniProt Q04771, sequence (Q04771 whole entry, looked up): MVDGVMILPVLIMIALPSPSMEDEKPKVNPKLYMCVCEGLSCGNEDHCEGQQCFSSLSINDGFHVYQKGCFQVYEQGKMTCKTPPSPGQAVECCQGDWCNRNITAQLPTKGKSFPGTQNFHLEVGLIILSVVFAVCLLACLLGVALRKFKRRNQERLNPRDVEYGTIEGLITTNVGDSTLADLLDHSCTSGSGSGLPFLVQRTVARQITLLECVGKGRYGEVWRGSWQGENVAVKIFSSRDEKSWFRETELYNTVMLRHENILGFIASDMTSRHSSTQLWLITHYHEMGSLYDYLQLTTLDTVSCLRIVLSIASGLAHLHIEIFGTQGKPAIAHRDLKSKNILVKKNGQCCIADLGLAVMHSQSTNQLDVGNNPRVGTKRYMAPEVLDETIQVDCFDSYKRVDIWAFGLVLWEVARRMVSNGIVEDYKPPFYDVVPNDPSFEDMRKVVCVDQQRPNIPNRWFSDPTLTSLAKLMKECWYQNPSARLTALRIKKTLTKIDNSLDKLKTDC
UniProt P30043, sequence (P30043 whole entry, looked up): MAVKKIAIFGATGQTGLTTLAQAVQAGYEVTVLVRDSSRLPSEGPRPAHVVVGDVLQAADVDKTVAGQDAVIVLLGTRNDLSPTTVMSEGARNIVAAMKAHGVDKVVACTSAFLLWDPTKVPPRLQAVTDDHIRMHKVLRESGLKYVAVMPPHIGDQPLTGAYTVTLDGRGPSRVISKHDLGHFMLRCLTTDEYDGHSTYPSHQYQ
UniProt P40616, sequence (P40616 whole entry, looked up): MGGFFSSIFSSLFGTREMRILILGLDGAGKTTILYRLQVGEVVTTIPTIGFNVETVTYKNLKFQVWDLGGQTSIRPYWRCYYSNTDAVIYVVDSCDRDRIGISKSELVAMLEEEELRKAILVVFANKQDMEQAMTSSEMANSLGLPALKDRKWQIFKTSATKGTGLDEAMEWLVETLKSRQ

In the case of ATP6V1H (UniProt Q9UI12), the log2 fold change [1] is reported as 0, the log2 fold change [2] is reported as -0.141 and the log2 fold change [3] is reported as -0.201. It also gave a log2 fold change [4] of -0.094, a log2 fold change [5] of 0.046 and a log2 fold change [6] of 0.032. The log2 fold change [7] was 0.031, the log2 fold change [8] was 0.005 and the log2 fold change [9] was 0.025. It also gave a log2 fold change [10] of -0.062 and a log2 fold change [11] of 0.004.
With ATRN (UniProt O75882) the log2 fold change [1] was -0.007, the log2 fold change [2] was -0.023 and the log2 fold change [3] was -0.073. The log2 fold change [4] was -0.031, the log2 fold change [5] was -0.016 and the log2 fold change [6] was -0.006. For the same target, the log2 fold change [7] was -0.004, the log2 fold change [8] was 0.006 and the log2 fold change [9] was -0.538 (active). The log2 fold change [10] was -0.092 and the log2 fold change [11] was 0.02.
With BAP1 (UniProt Q92560) the log2 fold change [1] was -0.073, the log2 fold change [2] was 0.085 and the log2 fold change [3] was 0.073. The log2 fold change [4] was 0.012, the log2 fold change [5] was -0.054 and the log2 fold change [6] was 0.13. The log2 fold change [7] was 0.058, the log2 fold change [8] was 0.04 and the log2 fold change [9] was 0.076. It also gave a log2 fold change [10] of -0.142 and a log2 fold change [11] of -0.062.
For ADH5 (UniProt P11766), the log2 fold change [1] was 0.024, the log2 fold change [2] was 0.002 and the log2 fold change [3] was -0.006. The log2 fold change [4] was 0.021, the log2 fold change [5] was -0.031 and the log2 fold change [6] was -0.013. It also gave a log2 fold change [7] of 0.015, a log2 fold change [8] of -0.026 and a log2 fold change [9] of -0.03. The log2 fold change [10] was -0.016 and the log2 fold change [11] was -0.025.
Target ALDH6A1 (UniProt Q02252) has a log2 fold change [1] of -0.02, a log2 fold change [2] of 0.034 and a log2 fold change [3] of -0.045. It also gave a log2 fold change [4] of -0.116, a log2 fold change [5] of -0.052 and a log2 fold change [6] of 0.021. It also gave a log2 fold change [7] of 0.062, a log2 fold change [8] of 0.048 and a log2 fold change [9] of -0.072. It also gave a log2 fold change [10] of -0.043 and a log2 fold change [11] of -0.028.
AGRN (UniProt O00468) gave a log2 fold change [1] of 0.016, a log2 fold change [2] of 0.053 and a log2 fold change [3] of 0.033. For the same target, the log2 fold change [4] was 0.02, the log2 fold change [5] was 0.035 and the log2 fold change [6] was -0.126. The log2 fold change [7] was 0.01, the log2 fold change [8] was -0.073 and the log2 fold change [9] was 0.087. It also gave a log2 fold change [10] of -0.238 and a log2 fold change [11] of 0.018.
With AURKA (UniProt O14965) the log2 fold change [1] was 0.077, the log2 fold change [2] was -0.02 and the log2 fold change [3] was 0.059. It also gave a log2 fold change [4] of -0.033, a log2 fold change [5] of -0.072 and a log2 fold change [6] of -0.06. For the same target, the log2 fold change [7] was -0.036, the log2 fold change [8] was 0.015 and the log2 fold change [9] was 0.105. For the same target, the log2 fold change [10] was -0.328 and the log2 fold change [11] was 0.282.
In the case of AARSD1 isoform 3 (UniProt Q9BTE6), the log2 fold change [1] is reported as -0.051, the log2 fold change [2] is reported as -0.008 and the log2 fold change [3] is reported as -0.214 (active). The log2 fold change [4] was -0.04, the log2 fold change [5] was 0.054 and the log2 fold change [6] was -0.113. For the same target, the log2 fold change [7] was 0.033, the log2 fold change [8] was 0.046 and the log2 fold change [9] was 0.008. It also gave a log2 fold change [10] of 0.011 and a log2 fold change [11] of -0.066.
Target ACIN1 (UniProt Q9UKV3) has a log2 fold change [1] of -0.013, a log2 fold change [2] of -0.038 and a log2 fold change [3] of 0.003. For the same target, the log2 fold change [4] was -0.062, the log2 fold change [5] was -0.024 and the log2 fold change [6] was 0.035. It also gave a log2 fold change [7] of 0.035, a log2 fold change [8] of -0.124 and a log2 fold change [9] of 0.013. For the same target, the log2 fold change [10] was -0.084 and the log2 fold change [11] was -0.008.
In the case of APOH (UniProt P02749), the log2 fold change [1] is reported as -0.094, the log2 fold change [2] is reported as -0.109 and the log2 fold change [3] is reported as -0.414. It also gave a log2 fold change [4] of 0.065, a log2 fold change [5] of 0.06 and a log2 fold change [6] of 0.354. It also gave a log2 fold change [7] of -0.149, a log2 fold change [8] of 0.565 and a log2 fold change [10] of 0.006. For the same target, the log2 fold change [11] was 0.206.
For BLVRB (UniProt P30043), the log2 fold change [1] was 0.069, the log2 fold change [2] was 0.006 and the log2 fold change [3] was -0.116. The log2 fold change [4] was 0.018, the log2 fold change [5] was 0.058 and the log2 fold change [6] was 0. It also gave a log2 fold change [7] of 0.058, a log2 fold change [8] of 0.01 and a log2 fold change [9] of 0.021. It also gave a log2 fold change [10] of -0.035 and a log2 fold change [11] of 0.069.
With BMP2K (UniProt Q9NSY1) the log2 fold change [1] was 0.297, the log2 fold change [2] was 0.076 and the log2 fold change [3] was 0.035. It also gave a log2 fold change [4] of -0.007, a log2 fold change [5] of -0.037 and a log2 fold change [6] of -0.078. It also gave a log2 fold change [7] of -0.053, a log2 fold change [8] of 0.031 and a log2 fold change [9] of 0.291. For the same target, the log2 fold change [10] was 0.241 and the log2 fold change [11] was 0.157.
ACVR1 (UniProt Q04771) showed a log2 fold change [1] of 0.044, a log2 fold change [2] of 0.074 and a log2 fold change [3] of 0. The log2 fold change [4] was 0.089, the log2 fold change [5] was 0.137 and the log2 fold change [6] was -0.255. It also gave a log2 fold change [7] of 0.07, a log2 fold change [8] of 0.046 and a log2 fold change [9] of -0.069. The log2 fold change [10] was 0.027 and the log2 fold change [11] was -0.053.
ARL1 (UniProt P40616) gave a log2 fold change [1] of 0.142, a log2 fold change [2] of 0.055 and a log2 fold change [3] of -0.173. The log2 fold change [4] was -0.019, the log2 fold change [5] was 0.031 and the log2 fold change [6] was 0.149. For the same target, the log2 fold change [7] was 0.161, the log2 fold change [8] was 0.006 and the log2 fold change [9] was 0.04. The log2 fold change [10] was 0.007 and the log2 fold change [11] was -0.139.

— the supplement of paper PMC10849652
